The source of these data is PubChem BioAssay (NCI).

The panel holds about 79,000 compounds, 15% with a hit somewhere; the sample as a whole holds those more often. A number with no mark means an inactive call. Activity calls are given as the source filed them. Cut-off read from the data, not from the text of the source: active = growth inhibition above about 70%; inactive = the rest.

A short description of the first experiment: NCI Yeast Anticancer Drug Screen. Data for the bub3 strain (AID 167). The conditions noted are these: S. cerevisiae bub3 mutant strain, at 50.0 µM (retest, dose inferred, filed as 5.0), stronger effect = higher value. The procedure, abridged: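 Whole-cell yeast assay. The mutant strain was incubated with compounds, and growth inhibition was determined by comparison with vehicle-treated cells.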
As for `O=C(OC1C2CCC2C2CC21)c1ccc([N+](=O)[O-])cc1[N+](=O)[O-]` (stereo not drawn), the growth inhibition is 93% (active).
For `N#CCc1nc2c(s1)C(=O)c1ccccc1C2=O`, the growth inhibition was 99% (active).
As to `CC1=C(C(=S)Nc2ccc(Cl)c(C(=O)OC(C)C)c2)SCCO1`, the growth inhibition is 95% (active).
Turning to `O=C1C(Cl)=C(c2ccc([N+](=O)[O-])cc2)C(=O)c2c(O)cccc21`, the growth inhibition was 94% (active).
With `CCOc1ccc2nc(C)cc(C)c2c1`, the growth inhibition is 63%.
For the compound `CN(C)CC(O)c1cc(-c2ccc(Cl)cc2)nc2c(Cl)cc(Cl)cc12` (stereo not drawn), the growth inhibition is 99% (active).
For `CCCC(=S)N1CCOCC1`, the growth inhibition was -1%.
Take `C/C(=C/CC1CCC2C3=CCC4CC(O)CCC4(C)C3CCC12C)C(C)C(C)C` (stereo not drawn): the growth inhibition is 97% (active).
For the compound `NCC(O)CSc1ccc(Cl)c(Cl)c1` (stereo not drawn), the growth inhibition is 3%.
The same measure, in the same setting: as for `CCCCCCCCC(=O)NCCCNCCCNC(=O)CCCCCCCC`, the figure is -28%; as for `O=C1c2ccc(O)cc2C(=O)c2c1ccc(O)c2O`, 94% (active).
On the same count and under the same terms, as for `Clc1nc(Cl)c(Cl)c(-c2ccccc2)n1`, the figure is 86% (active).
Consider `Cc1ccc(-c2c(C#N)c(-c3ccc(Cl)cc3)c(C#N)c(=O)n2NS(=O)(=O)c2ccccc2)cc1`, for which the growth inhibition was 64%.
On to `CC(CCC(=O)O)(c1cc(Br)c(O)c(Br)c1)c1cc(Br)c(O)c(Br)c1`, for which the growth inhibition was 78% (active).
As for `N#CC(C(=O)CCCC(=O)Nc1ccc(Cl)cc1)c1ccccc1Cl` (stereo not drawn), the growth inhibition is 30%.
With `Cc1ccc(S(=O)(=O)S/C(=N\c2ccccn2)Nc2ccccn2)cc1`, the growth inhibition is 11%.
Consider `NC(=O)C1CCCN1C(=O)C1CCCN(Cc2cc(CN3CCCC(C(=O)N4CCCC4C(N)=O)C3)cc(CN3CCCC(C(=O)N4CCCC4C(N)=O)C3)c2)C1` (stereo not drawn), for which the growth inhibition was 2%.
In the case of `O=C(/C=C\c1cccc2ccccc12)c1ccccn1`, the growth inhibition was 99% (active).
As for `COC(=O)c1cccc2c1C(=O)c1ccccc1-2`, the growth inhibition was -54%.
For the compound `Cn1c(=S)c2[nH]c(SCCN3CCCCC3)nc2n(C)c1=O`, the growth inhibition is 57%.
Still for that read-out and setting: as for `CN(C)CCCSc1c2ccccc2nc2cccc([N+](=O)[O-])c12`, the figure is 8%; as for `CCCCCCCCN(CCCCCCCC)CC(O)c1cc(-c2ccc(Cl)cc2)nc2c(Cl)cccc12` (stereo not drawn), 12%.
Still for that read-out and setting: in the case of `CCCCCCCCCCCCS` it was -3%; in that of `COC(=O)c1nc(=S)[nH]c(C(=O)OC)c1C(=O)c1ccc([N+](=O)[O-])cc1`, 93% (active).
In the case of `Cc1[nH]c2ccccc2c1C1=CC2(C)Nc3ccccc3C2C(C)(C)C1` (stereo not drawn), the growth inhibition was 79% (active).
On to `CCCCCCCCN(CCCCCCCC)CC(O)c1cc(-c2ccc(OC)cc2)nc2cc(Cl)ccc12` (stereo not drawn), for which the growth inhibition was 85% (active).
In the case of `O=C(CC(C[N+](=O)[O-])c1ccc2c(c1)OCO2)c1ccccc1` (stereo not drawn), the growth inhibition was 45%.
With `CN(C)CCN(C)CCC(=O)/C=C/c1ccccc1`, the growth inhibition was 99% (active).
Turning to `NC(N)=NC(N)=Nc1ccc(-c2ccccc2)cc1`, the growth inhibition was 97% (active).
Regarding `O=[N+]([O-])c1ccccc1NCCO`, the growth inhibition was 2%.
The same measure, in the same setting: as for `Cn1c2c(c3ccccc31)CCN(CCN1CCN(c3cccc(Cl)c3)CC1)C2=O`, the figure is -17%.
On to `CC(=O)Oc1c2c(c(C)c3ccccc13)C(=O)c1cccnc1C2=O`, for which the growth inhibition was -1%.
`O=C(/C(=C/c1ccc2c(c1)OCO2)c1ccccc1)c1ccc(OCCN2CCCC2)cc1`: the growth inhibition is -1%.
As to `O=C1C(=O)c2cc(Cl)ccc2-c2ccc(Cl)cc21`, the growth inhibition was 94% (active).
On to `C/C(=N/NC(=O)Nc1ccc(N=Nc2ccccc2)cc1)c1cccnc1`, for which the growth inhibition is 4%.
On to `CC(Cl)C(=O)Nc1cc2ccccc2oc1=O` (stereo not drawn), for which the growth inhibition was -2%.
On to `CC(C)c1ccc2c(c1)CCC1C(C)(CN)CCCC21C` (stereo not drawn), for which the growth inhibition is 100% (active).
Still for that read-out and setting: in the case of `CN(NC1OC(=O)c2ccccc21)c1ccc(C(F)(F)F)cc1[N+](=O)[O-]` (stereo not drawn) it was 69%; in that of `CCCC(CC)c1c(O)c(O)c(C(CC)CCC)c(C(CC)CCC)c1C(CC)CCC` (stereo not drawn), 59%.

Still in this experiment, the particulars now being: S. cerevisiae bub3 mutant strain, at 50.0 µM, stronger effect = higher value.
For the compound `O=C(OC1C2CCC2C2CC21)c1ccc([N+](=O)[O-])cc1[N+](=O)[O-]` (stereo not drawn), the growth inhibition was 37.2%.
Take `N#CCc1nc2c(s1)C(=O)c1ccccc1C2=O`: the growth inhibition is 87.2% (active).
On the same count and under the same terms, as for `CC1=C(C(=S)Nc2ccc(Cl)c(C(=O)OC(C)C)c2)SCCO1`, the figure is 87.1% (active).
As for `O=C1C(Cl)=C(c2ccc([N+](=O)[O-])cc2)C(=O)c2c(O)cccc21`, the growth inhibition is 90.8% (active).
For `CCOc1ccc2nc(C)cc(C)c2c1`, the growth inhibition was -17.2%.
Turning to `CN(C)CC(O)c1cc(-c2ccc(Cl)cc2)nc2c(Cl)cc(Cl)cc12` (stereo not drawn), the growth inhibition was 99.5% (active).
Still for that read-out and setting: in the case of `CCCC(=S)N1CCOCC1` it was 12.4%.
Still for that read-out and setting: in the case of `C/C(=C/CC1CCC2C3=CCC4CC(O)CCC4(C)C3CCC12C)C(C)C(C)C` (stereo not drawn) it was 64.8%; in that of `NCC(O)CSc1ccc(Cl)c(Cl)c1` (stereo not drawn), 17.2%; in that of `CCCCCCCCC(=O)NCCCNCCCNC(=O)CCCCCCCC`, 90.8% (active).
On the same count and under the same terms, in the case of `O=C1c2ccc(O)cc2C(=O)c2c1ccc(O)c2O` it was 76.9% (active); in that of `Clc1nc(Cl)c(Cl)c(-c2ccccc2)n1`, 85% (active); in that of `Cc1ccc(-c2c(C#N)c(-c3ccc(Cl)cc3)c(C#N)c(=O)n2NS(=O)(=O)c2ccccc2)cc1`, 71% (active).
As for `CC(CCC(=O)O)(c1cc(Br)c(O)c(Br)c1)c1cc(Br)c(O)c(Br)c1`, the growth inhibition was 88.6% (active).
With `N#CC(C(=O)CCCC(=O)Nc1ccc(Cl)cc1)c1ccccc1Cl` (stereo not drawn), the growth inhibition is 99% (active).
Take `Cc1ccc(S(=O)(=O)S/C(=N\c2ccccn2)Nc2ccccn2)cc1`: the growth inhibition was 14%.
For the compound `NC(=O)C1CCCN1C(=O)C1CCCN(Cc2cc(CN3CCCC(C(=O)N4CCCC4C(N)=O)C3)cc(CN3CCCC(C(=O)N4CCCC4C(N)=O)C3)c2)C1` (stereo not drawn), the growth inhibition was 48.8%.
Turning to `O=C(/C=C\c1cccc2ccccc12)c1ccccn1`, the growth inhibition was 97% (active).
Turning to `COC(=O)c1cccc2c1C(=O)c1ccccc1-2`, the growth inhibition was -10.7%.
Take `Cn1c(=S)c2[nH]c(SCCN3CCCCC3)nc2n(C)c1=O`: the growth inhibition was 97.8% (active).
For the compound `CN(C)CCCSc1c2ccccc2nc2cccc([N+](=O)[O-])c12`, the growth inhibition was -43.5%.
Still for that read-out and setting: as for `CCCCCCCCN(CCCCCCCC)CC(O)c1cc(-c2ccc(Cl)cc2)nc2c(Cl)cccc12` (stereo not drawn), the figure is 6.6%; as for `CCCCCCCCCCCCS`, -20.6%; as for `COC(=O)c1nc(=S)[nH]c(C(=O)OC)c1C(=O)c1ccc([N+](=O)[O-])cc1`, 61.1%.
Turning to `Cc1[nH]c2ccccc2c1C1=CC2(C)Nc3ccccc3C2C(C)(C)C1` (stereo not drawn), the growth inhibition was 94.8% (active).
As to `CCCCCCCCN(CCCCCCCC)CC(O)c1cc(-c2ccc(OC)cc2)nc2cc(Cl)ccc12` (stereo not drawn), the growth inhibition was 75.7% (active).
For `O=C(CC(C[N+](=O)[O-])c1ccc2c(c1)OCO2)c1ccccc1` (stereo not drawn), the growth inhibition is 88.2% (active).
As for `CN(C)CCN(C)CCC(=O)/C=C/c1ccccc1`, the growth inhibition was 98.2% (active).
For the compound `NC(N)=NC(N)=Nc1ccc(-c2ccccc2)cc1`, the growth inhibition was 76.5% (active).
For `O=[N+]([O-])c1ccccc1NCCO`, the growth inhibition is -14.2%.
Regarding `Cn1c2c(c3ccccc31)CCN(CCN1CCN(c3cccc(Cl)c3)CC1)C2=O`, the growth inhibition is 87.8% (active).
For the compound `CC(=O)Oc1c2c(c(C)c3ccccc13)C(=O)c1cccnc1C2=O`, the growth inhibition is 98.2% (active).
Take `O=C(/C(=C/c1ccc2c(c1)OCO2)c1ccccc1)c1ccc(OCCN2CCCC2)cc1`: the growth inhibition is 3.45%.
As for `O=C1C(=O)c2cc(Cl)ccc2-c2ccc(Cl)cc21`, the growth inhibition was 86.6% (active).
Same read-out and setting: in the case of `C/C(=N/NC(=O)Nc1ccc(N=Nc2ccccc2)cc1)c1cccnc1` it was 10.8%.
As for `CC(Cl)C(=O)Nc1cc2ccccc2oc1=O` (stereo not drawn), the growth inhibition was 2.45%.
On to `CC(C)c1ccc2c(c1)CCC1C(C)(CN)CCCC21C` (stereo not drawn), for which the growth inhibition was 99.3% (active).
Regarding `CN(NC1OC(=O)c2ccccc21)c1ccc(C(F)(F)F)cc1[N+](=O)[O-]` (stereo not drawn), the growth inhibition is 36.2%.
With `CCCC(CC)c1c(O)c(O)c(C(CC)CCC)c(C(CC)CCC)c1C(CC)CCC` (stereo not drawn), the growth inhibition was 97.2% (active).
